Assay outcomes (PubChem)
HT1080NT lethal: qHTS for induction of synthetic lethality in tumor cells producing 2HG: qHTS for the HT-1080-NT fibrosarcoma cell line. Potency, µM (series often up to 46.1 µM), for inactives: at the highest dose activity, negative = less viability, actives largely listed as cytotoxic. HT-1080-NT fibrosarcoma viability, CellTiter-Glo ATP luminescence, 48 h. 360,000 compounds, 1.6% hits;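 also: NT is the 2HG producing partner of a matched IDH1 knockdown line; 0% = DMSO-treated cells and -100% = media-only wells without cells; nearly all actives have a fitted effect of over 55% in size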
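Compounds were tested in concentration-response format on HT-1080-NT cells for 48 hours at 37 degrees C. Cell viability came from CellTiter-Glo luminescence; curves were classified by r2, response magnitude and activity.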
HT1080 IDH1KD tx: qHTS for induction of synthetic lethality in tumor cells producing 2HG: qHTS for the HT-1080-IDH1KD cell line | 360,000 compounds, 2% hits | Potency, µM (series often up to 46.1 µM), without a hit: at the top dose activity, negative = toxicity, usual class: cytotoxic | HT-1080 IDH1 knockdown viability, ATP luminescence, 48 h;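 also: 0% = DMSO wells and -100% = cell-free medium wells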
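Knockdown cells (IDH1KD HT-1080) received compounds 2 h after plating at 750 cells/well and were kept 48 h at 37 °C in 5% FBS RPMI. A CellTiter-Glo luminescence read gave % activity for curve fitting.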
TGFb inhibitor: qHTS for Inhibitors of TGF-b | AID 588855, 2011 | HepG2 CAGA-GFP TGF-b/SMAD3 reporter, GFP fluorescence, 18 h; TGF-beta stimulated, 500 pg/mL final | Potency, µM (top dose mostly 46.1 µM), for inactives: at the highest dose activity, negative = inhibition, hits mostly inhibitors | 410,000 compounds, 1.2% hits; also: % is scaled to controls: 0 for no effect and ±100 for the full control effect; nearly all actives have a fitted effect of over 65% in size
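GFP signal (ex488/em500-530) from TGF-beta-stimulated HEPG2 CAGA-GFP cells, 500 pg/mL final, 18 h at 37 degrees C in DMEM plus 1% FBS, normalized to unstimulated and DMSO-stimulated controls.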
HepG2 viability: qHTS for Inhibitors of TGF-b: Cytotox Counterscreen. HepG2 CAGA-GFP viability, ATP luminescence, 18 h. Potency, µM (doses to about 46.1 µM), for inactives: at the highest dose activity change, negative = cytotoxicity, most hits filed as cytotoxic. 410,000 compounds, 0.76% hits
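CellTiter-Glo luminescence gave cytotoxicity after 18 hours at 37 degrees C. The cells were HepG2 CAGA-GFP in 1% FBS DMEM, stimulated with 500 pg/mL TGF-beta after compound addition. %Activity was normalised to no-cell wells (complete cell-killing) and DMSO (no toxicity), and curves were fitted and classified.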
KB-3-1 cytotox: qHTS assay for MDR1-selective chemotherapeutics: Primary screen using the parental adenocarcinoma cell KB-3-1; KB-3-1 viability, CellTiter-Glo ATP luminescence, 72 h; Potency, µM (titrated, usually from 46.1 µM), hits mostly cytotoxic; 400,000 compounds, 1.4% hits; also: % is scaled to controls: 0 for no effect and ±100 for the full control effect; nearly all actives have a fitted effect of over 60% in size
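Parental KB-3-1 viability, qHTS format: 72 h compound exposure, 37 °C; CellTiter-Glo; media-only wells and DMSO plates as controls; concentration-effect fits on corrected data.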
KB-V1 cytotox: qHTS assay for MDR1-selective chemotherapeutics: Primary screen using the drug-selected MDR subline cells KB-V1 | KB-V1 MDR cells viability, CellTiter-Glo, 72 h | Potency, µM (series often up to 46.1 µM), actives largely listed as cytotoxic | 400,000 compounds, 3.4% hits; also: % is scaled to controls: 0 for no effect and ±100 for the full control effect; nearly all actives have a fitted effect of over 60% in size
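Cells of the MDR subline KB-V1 are plated, dosed with compound at multiple concentrations, and incubated 72 h at 37 degrees C; CellTiter-Glo is then added and luminescence read after 10 min.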
An asterisk follows results filed as active; i = inactive; ? = inconclusive; . = no result given; ! = a repeat was not active. A selection: hits, their analogues and other compounds. The true share with any hit is near 6.6%. Calls follow the shape of the dose curve; as a rule, active = well fitted curve in the direction sought with a large enough effect; inconclusive = small, poorly fitted or top-dose-only effect, or another doubt; inactive = no such curve, though single readings can be large; an effect the other way counts as inactive or inconclusive. Potency is read from the fitted curve at half-maximal effect.

SMILES | HT1080NT lethal | HT1080 IDH1KD tx | TGFb inhibitor | HepG2 viability | KB-3-1 cytotox | KB-V1 cytotox
O=C(c1cccc(S(=O)(=O)N2CCc3ccccc32)c1)N1CCN(c2ccccc2)CC1 | 13µM* | ? | -28% | -3% | ? | ?
Cc1ccc(OCC(O)Cn2c(=N)n(Cc3ccccc3)c3ccccc32)cc1 (stereo not drawn) | -25% | 18µM* | ? | 13µM* | i | 16µM*
O=C(Nc1ccc2c(c1)OCO2)Nc1nnc(-c2ccncc2)s1 | . | . | . | . | i | i
CCN(CC)S(=O)(=O)c1nnc(NC(=O)COc2ccc(Cl)cc2)s1 | . | . | -23% | -21% | i | i
CCCC[C@@H]1CNC(=O)C(=O)N1CCc1cccc(F)c1 | -13% | -3% | . | . | . | i
Cc1ccc(C2CC2C(=O)NNC(=S)Nc2cccc(Cl)c2)cc1 (stereo not drawn) | 0% | 0% | ? | -34% | i | i
C[C@@H]1C(c2cccc(Cl)c2)=NN(c2ccccc2)[C@H]1C(=O)N1CCOC1=O | -9% | -13% | 20µM* | -48% | i | i
O=C1c2ccc(-c3nc4ccccc4o3)cc2C(=O)N1Cc1ccccc1 | 3% | -4% | -15% | 12% | i | 7.3µM*
O=C(Nc1cc(=O)c2ccccc2o1)N1CCCCC1 | -13% | -2% | -7% | -15% | i | 12µM*
CC1CCN(c2ccc(S(=O)(=O)NC3=NCCCCC3)cc2[N+](=O)[O-])CC1 | ? | -16% | 3% | -10% | ? | 21µM*
COc1cc2sc(-c3ccc(S(C)(=O)=O)cc3)c(C#CCO)c2cc1OC | 0% | -7% | 8% | 0% | i | i
Cn1cnnc1SC1c2cccc3cccc(c23)C1NS(=O)(=O)c1ccc(Cl)cc1 (stereo not drawn) | 0% | -2% | -2% | -1% | i | 12µM*
COc1cccc(Oc2ccc(C(F)(F)F)cc2NC(=O)c2cccc(F)c2)c1 | 6% | -4% | ? | -2% | ? | 21µM*
CC1=NNC(=O)/C1=C\c1cn(-c2ccccc2)nc1-c1ccccc1 | 16µM* | 13µM* | 8.9µM* | 10µM* | ? | ?
CCCCNC(=O)C(NC(=O)c1ccc(-c2ccccc2)cc1)C(=O)c1ccccc1 (stereo not drawn) | 10% | 12% | . | . | i | i
COc1ccc(C2c3c(ncn(CCN4CCOCC4)c3=N)Oc3ccc4ccccc4c32)cc1 (stereo not drawn) | -12% | -13% | -3% | -36% | ? | 15µM*!
c1ccc(-c2nnc(CSc3nc4ccccc4[nH]3)o2)cc1 | 15% | 6% | -5% | -6% | i | 13µM*
Cn1c2cc(S(C)=O)sc2c2cnn(Cc3cccc(O)c3)c(=O)c21 (stereo not drawn) | . | . | . | . | i | i
O=S(=O)(Nc1ccc2c(c1)OCCO2)c1ccc(F)cc1 | 0% | -18% | -1% | -27% | i | i
CCCc1ccc(C(=O)NNc2ccccc2F)cc1 | ? | 6.5µM* | -6% | -9% | i | i
CCOc1ccc(N(CC(=O)Nc2ccc3c(c2)OCO3)S(=O)(=O)c2ccccc2)cc1 | . | . | -17% | -25% | i | i
CC(C)c1c(C(=O)N/N=C/c2ccc(C(F)(F)F)cc2)nnn1-c1nonc1N | ? | 26µM* | ? | -17% | ? | i
COc1ccc(OC)c(NC(=O)c2nc(S(=O)(=O)Cc3ccccc3F)ncc2Cl)c1 | . | . | ? | 3.2µM* | ? | i
Cc1cc(C(=O)CN2CCN(CC(=O)Nc3cccc(F)c3)CC2)c(C)n1C1CC1 | 0% | 22% | -1% | -1% | i | 10µM*
Cc1nc2c(C(=O)NCCc3ccc(Cl)cc3)c[nH]n2c(=O)c1Cc1ccccc1F | . | . | 13µM* | 16µM* | i | ?
SMILES | HT1080NT lethal | HT1080 IDH1KD tx | TGFb inhibitor | HepG2 viability | KB-3-1 cytotox | KB-V1 cytotox
O=C(Nc1ccc(Br)cc1)c1cc(-c2ccncc2)nc2ccccc12 | 6.5µM* | 8.2µM* | ? | 0% | ? | i
CCC(C)(C)c1ccc(Oc2ccc(N)cc2)cc1 | 16µM* | ? | ? | -23% | i | i
CN(Cc1ccccc1)c1ncnc2c1nnn2C | . | . | 33% | 9% | i | i
COc1ccc2nc(NC(=O)c3cc(=O)c4ccccc4o3)sc2c1 | . | . | 26% | 5% | i | i
O=S(=O)(c1ccc(-n2cnnn2)cc1)N1CCN(c2cccc(C(F)(F)F)c2)CC1 | . | . | -25% | -2% | . | .
O=c1[nH]c2ccccc2c2oc(CCl)nc12 | 5.8µM* | 15µM* | ? | -95% | i | ?
O=C(CN1C(=O)C2(OCCO2)c2ccccc21)c1ccc(Cl)cc1 | -1% | -2% | 3% | -3% | i | 21µM*
CCN(CCCNC(=O)CN1N=C(c2ccc(OC)cc2)CCC1=O)c1cccc(C)c1 | . | . | ? | -27% | . | .
CC(C)(C)CC(C)(C)c1ccc(O)c(CN2CCN(CCC#N)CC2)c1 | 8% | -21% | 0% | -51% | i | ?
O=C(CC(NC(=O)c1ccccc1Cl)c1ccccc1)NCCc1ccc(Cl)cc1 (stereo not drawn) | -1% | 9% | 7% | 19% | i | 8.2µM*
CC(=O)Nc1ccc(NC(=O)C2(C)Cc3c(-c4ccc5c(c4)OCO5)ccnc3O2)cc1 (stereo not drawn) | -11% | -17% | 14% | -9% | i | i
CC(=O)Nc1ccc(S(=O)(=O)N2CCC(n3c(C)nc4cccnc43)CC2)cc1 | . | . | -32% | -5% | i | i
COc1ccc(CCNC(=O)c2cc(S(=O)(=O)N3CCOCC3)ccc2N2CCCC2)cc1OC | 4% | 9% | 14% | 22% | i | i
O=[N+]([O-])c1ccc(-[n+]2ccc3ccccc3c2)c([N+](=O)[O-])c1 | ? | ? | 5µM* | 13µM* | 4.6µM* | 5.2µM*
Cc1nn(C)c2c1c(C(F)(F)F)cc(=O)n2C(C)C(=O)N1CCN(c2ccccc2)CC1 (stereo not drawn) | . | . | -7% | -4% | ? | i
